Structures can show the parent of a compound that is named as a salt. ± gives the standard deviation of the averaged measurements.

In the first assay the test system is E. coli TESEC Mtb DapB. As to the kind of experiment: growth (OD600 after 10 h); higher = more growth (less inhibition). To be noted: arabinose induction (level): High; compound 0.1 mM; raw OD600 reference: median of DMSO wells […], cell-free background 0.041. The protocol:
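TESEC E. coli strains in which the native enzyme is deleted and replaced by arabinose-inducible Mtb Asd, DapB, CysH or TrpD, each grown in its selective medium. Strains were screened against the Prestwick library at 0.1 mM and 1% DMSO in 384-well format at low and high arabinose induction. Growth is read as OD600 after 10 h in triplicate.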
`CC1C=CC=CCCC=CC=CC=CC=CC(OC2OC(C)C(O)C(N)C2O)CC2OC(O)(CC(O)C(O)CCC(O)CC(O)CC(O)CC(=O)OC(C)C(C)C1O)CC(O)C2C(=O)O` (stereo not given) [Nystatine] came in with a growth of 0.295 ± 0.013.
`CN(C)C(=O)Oc1ccc[n+](C)c1` [Pyridostigmine iodide] showed a growth of 0.195 ± 0.017.
Turning to `O=C(CCCN1CCC2(CC1)C(=O)NCN2c1ccccc1)c1ccc(F)cc1` [Spiperone], the growth was found to be 0.188 ± 0.013.
Still for that read-out and setting: in the case of `c1ccc2c(c1)Nc1ccccc1S2` [Phenothiazine] it was 0.209 ± 0.034; in that of `C[C@]12COC(=O)C[C@@H]1CC[C@@H]1[C@@H]2CC[C@@]2(C)[C@H]1CC[C@]2(C)O` [Oxandrolone], 0.14 ± 0.0074; in that of `C[C@]12C/C(=C/O)C(=O)C[C@@H]1CC[C@@H]1[C@@H]2CC[C@@]2(C)[C@H]1CC[C@]2(C)O` [Oxymetholone], 0.158 ± 0.013.
Same read-out and setting: in the case of `CC[C@@H](C(N)=O)N1CCCC1=O` [Levetiracetam] it was 0.188 ± 0.0023; in that of `C#C[C@]1(O)CC[C@H]2[C@@H]3CCC4=CC(=O)CC[C@]4(C)[C@H]3CC[C@@]21C` [Ethisterone], 0.179 ± 0.0098; in that of `COc1cc2c(c(OC)c1OC)-c1ccc(OC)c(=O)cc1[C@@H](NC(C)=O)CC2` [Colchicine], 0.204 ± 0.018.
Same read-out and setting: in the case of `CN[C@@H]1[C@@H](O)[C@@H](O[C@@H]2[C@@H](O)[C@H](O[C@H]3O[C@H](CN)CC[C@H]3N)[C@@H](N)C[C@H]2N)OC[C@]1(C)O.CN[C@@H]1[C@@H](O)[C@@H](O[C@@H]2[C@@H](O)[C@H](O[C@H]3O[C@H]([C@@H](C)N)CC[C@H]3N)[C@@H](N)C[C@H]2N)OC[C@]1(C)O.CN[C@@H]1[C@@H](O)[C@@H](O[C@@H]2[C@@H](O)[C@H](O[C@H]3O[C@H]([C@@H](C)NC)CC[C@H]3N)[C@@H](N)C[C@H]2N)OC[C@]1(C)O` [Gentamicine sulfate] it was 0.21 ± 0.067.
`C[C@]12CC[C@@H]3c4ccc(OC(=O)N(CCCl)CCCl)cc4CC[C@H]3[C@@H]1CC[C@@H]2O` [Estramustine] displayed a growth of 0.173 ± 0.0048.
`CC(=O)OC1CN2CCC1CC2` (stereo not given) [Aceclidine Hydrochloride]: the growth is 0.204 ± 0.02.
Still for that read-out and setting: in the case of `CCCC(C)(COC(N)=O)COC(=O)NC(C)C` (stereo not given) [Carisoprodol] it was 0.155 ± 0.0092.
Same read-out and setting: next, `CN(C)C(=O)Oc1cccc([N+](C)(C)C)c1` [Neostigmine bromide]: 0.204 ± 0.0094; `CCNCC(O)c1cccc(O)c1` (stereo not given) [Etilefrine hydrochloride]: 0.205 ± 0.0026; `COc1ccc(CN2CCNCC2)c(OC)c1OC` [Trimetazidine dihydrochloride]: 0.197 ± 0.0097.
Take `COc1cc([C@@H]2c3cc4c(cc3[C@H](O)[C@H]3COC(=O)[C@H]23)OCO4)cc(OC)c1OC` [Podophyllotoxin]: the growth amounted to 0.212 ± 0.012.
The same measure, in the same setting: next, `CCC(COC(=O)c1cc(OC)c(OC)c(OC)c1)(c1ccccc1)N(C)C` (stereo not given) [Trimebutine]: 0.1665 ± 0.0014; `NCC(O)c1ccc(O)cc1` (racemic) [(+,-)-Octopamine hydrochloride]: 0.203 ± 0.0088; `CC(C)N(CCC(C(N)=O)(c1ccccc1)c1ccccn1)C(C)C` (stereo not given) [Disopyramide]: 0.175 ± 0.0095.

Staying with this assay, now noted: arabinose induction (level): Low; compound 0.1 mM; raw OD600 reference: median of DMSO wells 0.227, cell-free background 0.041.
`CC1C=CC=CCCC=CC=CC=CC=CC(OC2OC(C)C(O)C(N)C2O)CC2OC(O)(CC(O)C(O)CCC(O)CC(O)CC(O)CC(=O)OC(C)C(C)C1O)CC(O)C2C(=O)O` (stereo not given) [Nystatine]: the growth is 0.269 ± 0.051.
Same read-out and setting: next, `CN(C)C(=O)Oc1ccc[n+](C)c1` [Pyridostigmine iodide]: 0.221 ± 0.0064; `O=C(CCCN1CCC2(CC1)C(=O)NCN2c1ccccc1)c1ccc(F)cc1` [Spiperone]: 0.218 ± 0.038.
On the same count and under the same terms, in the case of `c1ccc2c(c1)Nc1ccccc1S2` [Phenothiazine] it was 0.236 ± 0.03.
As to `C[C@]12COC(=O)C[C@@H]1CC[C@@H]1[C@@H]2CC[C@@]2(C)[C@H]1CC[C@]2(C)O` [Oxandrolone], the growth turned out to be 0.154 ± 0.015.
Take `C[C@]12C/C(=C/O)C(=O)C[C@@H]1CC[C@@H]1[C@@H]2CC[C@@]2(C)[C@H]1CC[C@]2(C)O` [Oxymetholone]: the growth was found to be 0.194 ± 0.019.
Still for that read-out and setting: next, `CC[C@@H](C(N)=O)N1CCCC1=O` [Levetiracetam]: 0.229 ± 0.023.
The same measure, in the same setting: in the case of `C#C[C@]1(O)CC[C@H]2[C@@H]3CCC4=CC(=O)CC[C@]4(C)[C@H]3CC[C@@]21C` [Ethisterone] it was 0.219 ± 0.02; in that of `COc1cc2c(c(OC)c1OC)-c1ccc(OC)c(=O)cc1[C@@H](NC(C)=O)CC2` [Colchicine], 0.228 ± 0.035; in that of `CN[C@@H]1[C@@H](O)[C@@H](O[C@@H]2[C@@H](O)[C@H](O[C@H]3O[C@H](CN)CC[C@H]3N)[C@@H](N)C[C@H]2N)OC[C@]1(C)O.CN[C@@H]1[C@@H](O)[C@@H](O[C@@H]2[C@@H](O)[C@H](O[C@H]3O[C@H]([C@@H](C)N)CC[C@H]3N)[C@@H](N)C[C@H]2N)OC[C@]1(C)O.CN[C@@H]1[C@@H](O)[C@@H](O[C@@H]2[C@@H](O)[C@H](O[C@H]3O[C@H]([C@@H](C)NC)CC[C@H]3N)[C@@H](N)C[C@H]2N)OC[C@]1(C)O` [Gentamicine sulfate], 0.112 ± 0.0046.
Still for that read-out and setting: next, `C[C@]12CC[C@@H]3c4ccc(OC(=O)N(CCCl)CCCl)cc4CC[C@H]3[C@@H]1CC[C@@H]2O` [Estramustine]: 0.187 ± 0.015; `CC(=O)OC1CN2CCC1CC2` (stereo not given) [Aceclidine Hydrochloride]: 0.232 ± 0.023; `CCCC(C)(COC(N)=O)COC(=O)NC(C)C` (stereo not given) [Carisoprodol]: 0.191 ± 0.015.
Regarding `CN(C)C(=O)Oc1cccc([N+](C)(C)C)c1` [Neostigmine bromide], the growth was found to be 0.232 ± 0.064.
The same measure, in the same setting: in the case of `CCNCC(O)c1cccc(O)c1` (stereo not given) [Etilefrine hydrochloride] it was 0.224 ± 0.035.
On the same count and under the same terms, in the case of `COc1ccc(CN2CCNCC2)c(OC)c1OC` [Trimetazidine dihydrochloride] it was 0.242 ± 0.028; in that of `COc1cc([C@@H]2c3cc4c(cc3[C@H](O)[C@H]3COC(=O)[C@H]23)OCO4)cc(OC)c1OC` [Podophyllotoxin], 0.261 ± 0.027.
On the same count and under the same terms, next, `CCC(COC(=O)c1cc(OC)c(OC)c(OC)c1)(c1ccccc1)N(C)C` (stereo not given) [Trimebutine]: 0.191 ± 0.028; `NCC(O)c1ccc(O)cc1` (racemic) [(+,-)-Octopamine hydrochloride]: 0.271 ± 0.022.
The compound `CC(C)N(CCC(C(N)=O)(c1ccccc1)c1ccccn1)C(C)C` (stereo not given) [Disopyramide] gave a growth of 0.195 ± 0.02.
